A selection: hits, their analogues and other compounds. The true share with any hit is near 5.3%.
CtBP-E1A inh = qHTS Assay for Inhibitors of the CtBP/E1A Interaction. AlphaScreen GST-E1A/His-CtBP binding, 1536-well; hits give low values. activity change, % (no concentration beside the values). 340,000 compounds, 0.49% hits; in the data active = activity change below about -65%; inconclusive = mostly about -30% to -63%; also: % is scaled to controls: 0 for no effect and ±100 for the full control effect
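Steps: dispense buffer (Tris pH 8.0, NaCl 300 mM, TCEP 1 mM, BSA, Tween 20); add 5X protein mix (GST-E1A, His-CtBP, 125 nM each); pin 23 nL compound; 2 h at 37 °C, dark; add 5X beads (50 ug/mL); 1 h; read.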
TDP1 inh = qHTS Assay for Inhibitors of Tyrosyl-DNA Phosphodiesterase (TDP1); recombinant TDP1, AlphaScreen DNA substrate cleavage; Potency, µM (highest dose often 130 µM), for inactives: at the top dose activity change, negative = inhibition, usual class: inhibitors; 350,000 compounds, 0.28% hits; also: potency is read from the fitted curve at half-maximal effect; % is scaled to controls: 0 for no effect and ±100 for the full control effect; nearly all actives have a fitted effect of over 40% in size
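Signal: AlphaScreen proximity between streptavidin donor and anti-FITC acceptor beads on intact substrate. Reaction: Tdp1 1 nM, substrate 15 nM final, 5 min RT after 15 min compound preincubation.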
HP1b binding inh = HTS for Inhibitors of HP1-beta Chromodomain Interactions with Methylated Histone Tails; Chromobox protein homolog 1 (Homo sapiens), P83916; AlphaScreen HP1-beta / biotin-H3K9me3 peptide binding; Potency, µM (top dose mostly 114 µM), for the others: at the highest dose activity change, negative = inhibition, hits mostly inhibitors; 390,000 compounds, 0.56% hits; AID 540317, 2011; also: potency is read from the fitted curve at half-maximal effect; nearly all actives have a fitted effect of over 70% in size
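Compound inhibition of the preformed complex between 50 nM HP1-beta and 50 nM biotinylated H3K9me3 peptide was read by AlphaScreen. Buffer was PBS pH 7.4 with 0.01% Tween-20. Incubations ran 30 min at room temperature, with 10 ug/mL donor/acceptor beads.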
Six1-Eya2 blk = qHTS Assay for Inhibitors of the Six1/Eya2 Interaction. AlphaScreen GST-Six1/His-Eya2 binding, biochemical; hits give low values. activity change, % (concentration not given with the values). 360,000 compounds, 0.56% hits; in the data active = activity change below about -65%; inconclusive = mostly about -30% to -63%; also: % is scaled to controls: 0 for no effect and ±100 for the full control effect
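Homogeneous AlphaScreen proximity assay pairing GST-Six1 with His-tagged Eya2 (added as 5X mix: 250 nM and 500 nM) in 50 mM Tris pH 8.0, 300 mM NaCl, 1 mM TCEP. Glutathione donor and nickel acceptor beads; 1 h, 37 °C, dark.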
BAZ2B inh = qHTS Assay for Inhibitors of BAZ2B; Bromodomain adjacent to zinc finger domain protein 2B (Homo sapiens), Q9UIF8; AlphaScreen BAZ2B-H3K14Ac peptide displacement; Potency, µM (top dose mostly 114 µM), inactives show top-dose activity change, negative = inhibition, most hits filed as inhibitors; 360,000 compounds, 4.4% hits; also: potency is read from the fitted curve at half-maximal effect; % is scaled to controls: 0 for no effect and ±100 for the full control effect; nearly all actives have a fitted effect of over 60% in size
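Compounds, titrated to a top concentration of 110 uM, were incubated 30 min at room temperature with preformed BAZ2B/acetyl-K14 H3 peptide complex (50 nM each). Proximity signal was measured by AlphaScreen after 20 min with beads.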
JMJD2A Tudor = qHTS Assay for Inhibitors of JMJD2A-Tudor Domain. Lysine-specific demethylase 4A (Homo sapiens), O75164. AlphaScreen JMJD2A-Tudor / H3K4me3 peptide binding. Potency, µM (highest dose often 114 µM), inactives show top-dose activity change, negative = inhibition, most hits filed as inhibitors. 390,000 compounds, 4.4% hits. AID 504339, 2011; also: potency is read from the fitted curve at half-maximal effect; % is scaled to controls: 0 for no effect and ±100 for the full control effect; nearly all actives have a fitted effect of over 50% in size
An asterisk follows results filed as active; ? = inconclusive; . = not tested or not shown; [ ] = dose if it differs, or a comment. Unless noted, calls follow the shape of the dose curve; as a rule, active = well fitted inhibition curve with a large enough effect; inconclusive = small, poorly fitted or top-dose-only effect; inactive = no such curve, though single readings can be large or run the other way.

SMILES	CtBP-E1A inh	TDP1 inh	HP1b binding inh	Six1-Eya2 blk	BAZ2B inh	JMJD2A Tudor
C=CCn1c(SCC(=O)Nc2nc(C)cs2)nnc1C(C)NC(=O)c1ccccc1Cl (stereo not drawn)	-9	-4%	19%	1	-6%	89µM*
COc1cccc(CN2CCN(Cc3ccc4c(NC(C)=O)cccc4n3)CC2CCO)c1 (stereo not drawn)	-6	-3%	31%	0	-12%	22µM*
C=CCNCCCCOc1c(Cl)cc(C)cc1Br	6	0%	34%	6	?	8%
CCC(=O)Nc1nc2ccccc2n1CCN(CC)CC	3	1%	-6%	2	?	8.9µM*
O=C(CSC1=NNC(c2ccccn2)S1)Nc1cccc(Cl)c1 (stereo not drawn)	-96*	.	14%	-89*	7.1µM*	22µM*
Oc1ccc(N=Nc2ccccc2C(F)(F)F)c2cccnc12	.	.	2%	-11	5.6µM*	10µM*
Cc1ccc(C)c(NC(=O)Nc2ccc3c(c2)OCO3)c1	5	0%	22%	-6	-12%	-8%
Cc1cccc(NC(=O)N2CCN3CCCCC3C2)c1C (stereo not drawn)	.	6%	24%	.	?	-5%
CCNC(=O)Cc1ccc(NC(=O)N2CCCCc3ccccc32)cc1	.	8%	51%	.	-1%	0%
Cc1ccc(C2/C(=C(/O)c3cnn(-c4ccccc4)c3C)C(=O)C(=O)N2CCCN2CCOCC2)o1 (stereo not drawn)	.	.	.	.	79µM*	.
Cc1[nH]n(-c2ccccc2)c(=O)c1N=Nc1cccc(S(=O)(=O)N2CCOCC2)c1	0	8%	?	-15	-2%	56µM*
O=C(CN1C(=O)CCc2cc(S(=O)(=O)N3CCOCC3)ccc21)NCc1ccc(F)cc1	.	-9%	20%	.	-3%	-16%
COc1ccc(S(=O)(=O)N2Cc3ccccc3CC2C(=O)Nc2ccc3c(c2)OCO3)cc1 (stereo not drawn)	-17	7%	33%	-7	-10%	-21%
Cc1cc(N)ccc1NC(=O)CN1CCCC1	-5	.	?	2	50µM*	22µM*
NC(=S)NN=Cc1nccc2c(N)cccc12	-88*	.	.	-93*	.	.
O=C(NN1C(=O)/C(=C/C=C/c2ccco2)SC1=S)c1ccccc1O	?	.	13µM*	-72*	13µM*	8.9µM*
COc1cc2c(-c3ccccc3Cl)nc3c(c(C)nn3-c3ccccc3)c2cc1OC	.	0%[12.3 µM]	81%	.	20%	36%
CC(C)NC(=O)c1sc(=S)n2c1[nH]c(=O)c1ccc(C(=O)NCCc3ccc(Cl)cc3)cc12	.	.	-21%[57 µM]	1	-24%	35µM*
COc1cc(CNCc2ccccn2)ccc1OCc1ccc(Cl)cc1	?	3%	18%	?	?	25µM*
Cc1ccc2c(c1)N(C(=O)N1CCC(C(=O)NCc3cccs3)CC1)CC(C)O2 (stereo not drawn)	.	4%	19%	.	-2%	-13%
O=C(COC(=O)c1ccc(Br)o1)Nc1nc2ccccc2s1	-4	2%	?	-1	-6%	-27%
Cc1cccc(CNC(=O)c2ccc(NC(=O)C3=CSCCO3)cc2)c1	2	1%	8%	-1	-17%	20µM*
CCOP(=O)(OCC)C(C#N)=C1SCN(c2ccc(Cl)cc2)CS1	?	5%	-2%	?	8%	79µM*
COc1cc(CN(C(=O)c2ccco2)C2CCS(=O)(=O)C2)cc(OC)c1OC (stereo not drawn)	3	2%	22%	3	-14%	0%
CCCOc1ccc(CN(C(=O)c2nc(SC(C)C)ncc2Cl)C2CCS(=O)(=O)C2)cc1 (stereo not drawn)	.	-5%	14%	.	-25%	?
SMILES	CtBP-E1A inh	TDP1 inh	HP1b binding inh	Six1-Eya2 blk	BAZ2B inh	JMJD2A Tudor
OCc1ccc2c(c1)c(-c1ccc3c(c1)OCCO3)c(-c1ccccc1)n2-c1ccccc1	-25	6%	-17%	?	?	45µM*
O=C(NC(=O)c1ccccc1)C1=C(N2CCCC2)COC1=O	-1	4%	30%	4	-3%	-10%
CCCN=C(C)c1c(-c2ccccc2)[nH]n(-c2nc3ccccc3s2)c1=O	2	0%	47%	-1	-7%	-28%[57.1 µM]
COc1ccc(/C=C2\SC(=S)N(Cc3cccnc3)C2=O)cc1C	-7	4%	-51%	-3	10µM*	?
O=C(NCCC1=CCCCC1)c1ccc2c(c1)sc1nc(-c3ccc(F)cc3)cn12	.	6%	31%	.	-2%	-6%
Cc1ccc(C)c(OCC(=O)Nc2c(C)n(C)n(-c3ccccc3)c2=O)c1	.	1%	24%	8	1%	-15%
COC(=O)c1ccc2c(=O)n(CCCCCC(=O)NCc3ccc(Cl)cc3)c(=O)[nH]c2c1	.	-1%	27%	.	-2%	-17%

Bioassay records: PubChem, National Center for Advancing Translational Sciences (NCATS)
